A short description of experiment [1]: qHTS RealTime-Glo MT Cell Viability Assay in HEK293 cells - 16 hour (AID 1224872). Note: nearly all actives have a fitted effect of over 50% in size. Note: potency is the fitted concentration of half-maximal effect. An outline of the steps:
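Quantitative high-throughput screen of the Tox21 10K library in HEK293: cells and RealTime-Glo reagents plated together, compound added at 5 h, luminescence monitored through 40 h at 37 C.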
A general note: Quantitative high-throughput screening tests each substance at several concentrations.

Experiment [2] in a line: qHTS RealTime-Glo MT Cell Viability Assay in HEK293 cells - 40 hour (AID 1224874). Note: nearly all actives have a fitted effect of over 50% in size. Note: potency is the fitted concentration of half-maximal effect. As to conditions: RealTime-Glo luminescence; max response: stronger effect = lower value. In a few lines:
(§1)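 HEK293 cells mixed with RealTime-Glo reagents (NanoLuc plus cell-permeant prosubstrate) at 600 cells/well, preincubated 5 h at 37 C/5% CO2, then given 23 nL compound in DMSO. Nonlytic luminescence from viable cells was read at 0, 8, 16, 24, 32 and 40 h.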

Experiment [3] in a line: A CellTox Green Cytotoxicity Assay to monitor cytotoxicity in HEK293 cells - 24 hour (AID 1224875). Note: nearly all actives have a fitted effect of over 45% in size. Note: potency is the fitted concentration of half-maximal effect. In a few lines: (§2)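 HEK293 cells premixed with CellTox Green dye were seeded at 600 cells/well and left 5 h at 37 C/5% CO2 before pin transfer of 23 nL compound in DMSO. Fluorescence from dye bound to dead-cell DNA was read during 40 h treatment.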
The nature of experiment [4]: A CellTox Green Cytotoxicity Assay to monitor cytotoxicity in HepG2 cells - 16 hour (AID 1224876). Note: nearly all actives have a fitted effect of over 45% in size. Note: potency is the fitted concentration of half-maximal effect. An outline of the steps:
(§3)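 HepG2 cells were seeded together with the CellTox Green dye at 600 cells/well, left 5 h at 37 C/5% CO2, then given compounds in DMSO. Fluorescence from dye bound to dead-cell DNA was read repeatedly over 40 h of treatment at 37 C.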

The nature of experiment [5]: qHTS RealTime-Glo MT Cell Viability Assay in HepG2 cells - 32 hour (AID 1224877). Note: nearly all actives have a fitted effect of over 55% in size. Note: potency is the fitted concentration of half-maximal effect. In a few lines: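 Compound treatment began 5 h after plating HepG2 cells (600/well) with NanoLuc luciferase and prosubstrate. Plates stayed at 37 C for 40 h; luminescence was captured at six time points, 0 h through 40 h.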
Experiment [6] is described as follows: A CellTox Green Cytotoxicity Assay to monitor cytotoxicity in HepG2 cells - 24 hour (AID 1224878). Note: nearly all actives have a fitted effect of over 45% in size. Note: potency is the fitted concentration of half-maximal effect. In a few lines:
as §3

The nature of experiment [7]: A CellTox Green Cytotoxicity Assay to monitor cytotoxicity in HepG2 cells - 40 hour (AID 1224879). Note: nearly all actives have a fitted effect of over 40% in size. Note: potency is the fitted concentration of half-maximal effect. In a few lines:
as §3

Experiment [8] is described as follows: qHTS RealTime-Glo MT Cell Viability Assay in HEK293 cells - 0 hour (AID 1224880). Note: top concentration of the series differs between compounds; nearly all actives have a fitted effect of over 45% in size. An outline of the steps:
as §1

Experiment [9] can be described thus: A CellTox Green Cytotoxicity Assay to monitor cytotoxicity in HEK293 cells - 32 hour (AID 1224881). Note: nearly all actives have a fitted effect of over 40% in size. Note: potency is the fitted concentration of half-maximal effect. An outline of the steps:
as §2

Experiment [10] can be described thus: qHTS RealTime-Glo MT Cell Viability Assay in HepG2 cells - 8 hour (AID 1224873). Note: nearly all actives have a fitted effect of over 55% in size. In a few lines:
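HepG2 cells mixed with RealTime-Glo MT reagents (NanoLuc plus cell-permeant prosubstrate) were seeded at 600 cells/well, incubated 5 h at 37 C/5% CO2, then pinned with compounds in DMSO; nonlytic luminescence tracked viability during 40 h treatment.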

Several values for one entry are separate records, joined by “and”; a condition that tells them apart may be missing. Identical values can stand only once. Results filed as inconclusive are left out. Values without a mark were called inactive. Activity calls are given as the source filed them. Calls come from the whole dose curve; as a rule, active = well fitted curve in the direction sought with a large enough effect in the repeat runs; inconclusive = weak or mixed curves; inactive = no such curve, though single readings can be large; an effect the other way counts as inactive or inconclusive.
% is set by controls: 0 for no effect and ±100 for the full control effect.

Turning to `CC1(C)CCC[C@]2(C)[C@H]3CC(=O)O[C@]3(C)CC[C@@H]12`, the Potency result in experiment [1], in experiment [4], in experiment [5], in [6], in experiment [7] and in experiment [8] was “inactive” each time. Also, the max response in experiment [2] is -15.3%. Besides, the Potency in [3] and in [9] was 49 µM (active) throughout.

With `COc1cc(S(=O)(=O)O)c(C)cc1N=Nc1c(O)ccc2cc(S(=O)(=O)O)ccc12`, the Potency entry in experiment [1], in [3], in [4], in [6], in [7] and in [8] was “inactive” in each case. In addition, the max response in experiment [2] is -10.3%.

For `COC(=O)c1ccccc1C`, the Potency result in experiment [1], in [3], in experiment [4], in [5], in experiment [6] and in [7] was “inactive” throughout. In addition, the Potency entry in experiment [8] and in [9] was “inactive” in each case. In experiment [2], the max response is -4.12%.

For the compound `COC1=C(OC)C(=O)C(CCCCCCCCCCO)=C(C)C1=O`, the values for the Potency in experiment [1] and in [2] were 2.39 µM (active) and 5.35 µM (active), respectively. Moreover, the Potency result in [3], in experiment [4], in experiment [5], in experiment [6], in [7] and in experiment [8] was “inactive” throughout. The Potency result in [9] is “inactive”.

As for `COc1ccc(NC(=O)CC(C)=O)cc1`, the Potency result in experiment [1], in [4], in [5], in experiment [6], in [7] and in experiment [8] was “inactive” throughout. Further, in experiment [2], the max response is 8.59%.

For the compound `Cc1c(F)c(N2CCNC(C)C2)cc2c1c(=O)c(C(=O)O)cn2C1CC1` (stereo not drawn), the Potency result in experiment [1], in experiment [3], in experiment [4], in [5], in [6] and in experiment [7] was “inactive” throughout. For the same compound, the Potency entry in experiment [8] and in experiment [9] was “inactive” each time. Besides, the max response in [2] is 11.8%.

Regarding `O=C(Oc1ccccc1)Oc1ccccc1`, the Potency result in experiment [1], in [3], in experiment [4], in [6], in experiment [7] and in experiment [8] was “inactive” each time. Moreover, the Potency entry in experiment [9] is “inactive”. In addition, the max response in experiment [2] was -21%. The Potency in experiment [5] was 48.8 µM (active).

Take `Cc1c(C)c2c(c(C)c1O)CC[C@@](C)(CCC[C@H](C)CCC[C@H](C)CCCC(C)C)O2`: the Potency entry in experiment [1], in [3], in experiment [5], in experiment [6], in [7] and in experiment [8] was “inactive” throughout. Moreover, the max response in [2] is -14.1%.

As to `Cc1ccc(C)cc1`, the Potency entry in [1], in experiment [3], in [4], in experiment [5], in [6] and in experiment [7] was “inactive” each time. Besides, the Potency entry in experiment [8] and in experiment [9] was “inactive” throughout. Besides, the max response in experiment [2] is 12.3%.

Take `CCCCN(CCCC)CC(O)c1cc(Cl)cc2c1-c1ccc(Cl)cc1/C2=C/c1ccc(Cl)cc1` (stereo not drawn): the Potency result in experiment [1], in [3] and in experiment [8] was “inactive” in each case. Further, the max response in [2] is -17.2%. In addition, the Potency in experiment [4] was 21.3 µM (active); in experiment [6] it was 23.9 µM (active); in experiment [7], 23.9 µM (active).

Take `O=C(Nc1ccc2c(O)c(N=Nc3ccc(N=Nc4ccc(S(=O)(=O)O)cc4)cc3)c(S(=O)(=O)O)cc2c1)c1ccccc1`: the Potency result in experiment [1], in experiment [3], in experiment [6], in experiment [7] and in [9] was “inactive” in each case. Moreover, the max response in experiment [2] was -19.7%.

For `O=S(=O)(O)c1ccc(N=Nc2c(O)ccc3ccccc23)cc1`, the Potency entry in experiment [1], in experiment [3], in [4], in experiment [6], in experiment [7] and in experiment [8] was “inactive” throughout. Further, in experiment [9], the Potency entry is “inactive”.

As for `COC(=O)c1ccccc1OC`, the Potency entry in experiment [10], in experiment [3], in [4], in experiment [5], in experiment [6] and in experiment [7] was “inactive” throughout. The Potency entry in experiment [8] and in experiment [9] was “inactive” in each case. Besides, the max response in experiment [2] is 2.19%.

As for `Cc1c2ccccc2c(C)c2c1ccc1ccccc12`, the Potency entry in [10], in [4], in experiment [5], in experiment [6], in experiment [7] and in experiment [8] was “inactive” throughout. The Potency in experiment [2] is 43.2 µM (active) and 34.7 µM (active); in [3], 49 µM (active); in [9], 43.6 µM (active).

`Cc1cccc(C(=O)O)c1O`: the Potency result in [10], in [3], in experiment [4], in experiment [5], in experiment [6] and in experiment [7] was “inactive” in each case. Also, the Potency result in experiment [8] and in [9] was “inactive” throughout. The max response in experiment [2] was 6.77%.

In the case of `CC[C@H](C)COC(=O)/C=C/c1ccc(N=Cc2ccc(OC)cc2)cc1`, the Potency result in experiment [10], in experiment [4] and in experiment [5] was “inactive” throughout. Also, in experiment [2], the Potency was 21.8 µM (active).

Take `Cc1c(N)cccc1C(F)(F)F`: the Potency result in [10], in [3], in experiment [5], in [6], in experiment [7] and in experiment [8] was “inactive” throughout. Further, the Potency entry in experiment [9] was “inactive”. The max response in experiment [2] is -0.691%.

In the case of `CCC(=O)OC(=O)CC`, the Potency entry in experiment [10], in experiment [3], in experiment [4], in experiment [5], in experiment [6] and in [7] was “inactive” each time. The Potency entry in experiment [8] and in experiment [9] was “inactive” each time. In addition, the max response in experiment [2] is 0.495%.

For the compound `O=C(/C=C/c1ccc(O)c(O)c1)O[C@@H](C(=O)O)[C@@H](OC(=O)/C=C/c1ccc(O)c(O)c1)C(=O)O`, the Potency entry in experiment [10], in experiment [3], in experiment [5], in experiment [6], in [7] and in experiment [8] was “inactive” throughout. In addition, in [9], the Potency entry was “inactive”. Moreover, the max response in [2] was 1.33%.

`CCCCCCCCCCCC(=O)OCC(C)OC(=O)CCCCC(=O)O` (stereo not drawn): the Potency result in experiment [10], in [3], in experiment [4], in experiment [5], in [6] and in [7] was “inactive” each time. Besides, the Potency entry in experiment [8] and in experiment [9] was “inactive” each time. The max response in experiment [2] was 14.1%.

With `CC(C)(C)C1CCC(=O)CC1`, the Potency result in [10], in [3], in experiment [5], in [6], in experiment [7] and in [8] was “inactive” each time. The Potency result in [9] was “inactive”. Also, in [2], the max response is 0.275%.

Values taken from PubChem BioAssay (Tox21).
